Screening results from PubChem.
Shown are actives, neighbours in structure and some others; about 3.1% of the full set was active somewhere.
PP5 inh: blocks human protein phosphatase 5 activity; purified PP5c, OMFP substrate fluorescence; inhibition, % at 6.7 µM; 0.18% of 320,000 active; AID 1987;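 active means inhibition above the campaign's mean inhibition across all tested compounds plus 3 SD, cut at about 9.5% in these data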
PP1 inh: PP1-alpha (human) inhibition in PP5 counter-screen; 0.9% of 320,000 active; inhibition, % at 6.7 µM; purified PP1alpha, OMFP fluorescence;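 active means inhibition above the mean inhibition of all tested compounds plus 3 SD, computed separately for each screening campaign, cut at about 15% in these data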
Target sequence (P62136 whole entry, looked up): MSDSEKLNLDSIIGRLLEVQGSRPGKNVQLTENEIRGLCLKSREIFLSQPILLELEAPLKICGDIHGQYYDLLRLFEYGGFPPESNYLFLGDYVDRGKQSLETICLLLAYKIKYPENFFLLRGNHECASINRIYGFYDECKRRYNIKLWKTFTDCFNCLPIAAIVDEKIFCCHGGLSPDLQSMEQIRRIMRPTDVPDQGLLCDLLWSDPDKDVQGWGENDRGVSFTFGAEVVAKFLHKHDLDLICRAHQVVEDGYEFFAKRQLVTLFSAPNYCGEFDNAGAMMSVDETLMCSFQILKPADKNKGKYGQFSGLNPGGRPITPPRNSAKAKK
Beta apoptosis: blocks beta cell apoptosis; INS-1E cytokine-induced death, ATP luminescence, 48 h; percent of positive-control rescue, neutral wells zero; 0.8% of 300,000 active; protection from apoptosis, % (concentration not given with the values);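 active means Every replicate reaches about 75%, or at least half do and their mean reaches it too, limit read from the data; inconclusive means At least half of replicates reach the limit but their mean does not; inactive means Under half of replicates reach the limit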;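 further: higher means more ATP so stronger rescue from cytokine killing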
SKKanGAS inh: inhibitors of SKKanGAS S. pyogenes growth in kanamycin (SK-promoter or general growth effect) | AID 1662 | 1.3% of 300,000 active | inhibition, % at 7.5 µM | BacTiter-Glo, 6 h;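 active means mean replicate score, as percent of positive control median, at least 50; inconclusive means mean below 50 but one replicate at or above 50; inactive means mean and every replicate below 50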;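 further: strain carries kanamycin resistance gene driven by streptokinase promoter and grows in 40 µg/ml kanamycin; loss of luminescence reflects streptokinase promoter inhibition or plain growth inhibition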
CSC inhib: cancer stem cell inhibition; cancer stem cell-like cells viability, luminescence; inhibition, % at 7.5 µM; 1.1% of 300,000 active; in the data active means inhibition above about 75%; inconclusive means no clear call, values can overlap the other calls; tested in HMLE shEcad cells
Each line names hits and unclear results; the compound was inactive in the other large screens.

Cc1sc(NC(=O)/C=C/c2ccc3c(c2)OCO3)nc1-c1ccccc1	CSC inhib 108
CN1/C(=C\C(=O)C[n+]2cccc(Br)c2)C(C)(C)c2ccccc21	Beta apoptosis 100.2
O=C(N/N=C/c1c(Cl)cccc1Cl)c1n[nH]c2c1CCCC2	none
COc1ccc(-c2nc(Cn3c(SCc4cccc(F)c4)nc4ccncc43)c(C)o2)cc1OC	CSC inhib 82
CCc1sc(N(C(=O)Cc2ccccc2)c2ccc(F)cc2)nc1-c1ccccc1	SKKanGAS inh 55
COc1ccc(NS(=O)(=O)c2ccc(O)c(NC(=O)c3cc4c(C)nn(-c5ccc(F)cc5)c4s3)c2)cc1	SKKanGAS inh 109, CSC inhib 114
CCc1c(C)nn(C(=O)/C(C#N)=C\N(C)C)c1C	none
Cc1nnc2ccc(Oc3ccc(-c4ccccc4)cc3)nn12	Beta apoptosis 92.3
CCCCCCCc1ccc(-c2ccc(O)cc2)nc1	CSC inhib 85
O=C(/C=C/c1cccc(Cl)c1)c1ccc([N+](=O)[O-])o1	Beta apoptosis 134.8, SKKanGAS inh 62.6, CSC inhib inconclusive
Cc1ccc(C(=O)ONc2ccc(N=NC(=O)c3ccccc3O)cc2)cc1	CSC inhib 78
CCOC(=O)/C(C#N)=C\c1cccnc1	none (no result: CSC inhib)
COC(=O)c1cc(=O)n(Cc2ccc3c(c2)OCO3)c(=Nc2ccc(F)cc2)s1	none
Cc1ccc(S(=O)(=O)Nc2cc(=O)[nH]c3c2CCC3)cc1	none
C[C@H](CO)N1C[C@H](C)[C@@H](CN(C)S(=O)(=O)c2ccccc2)Oc2c(NC(=O)c3ccncc3)cccc2C1=O	none (no result: PP5 inh, PP1 inh, SKKanGAS inh)
CCN1/C(=C/c2ccc3ccccc3[n+]2CC)C=Cc2ccccc21	Beta apoptosis 107.7, SKKanGAS inh 52.1
Nc1ccc(N2CCN(c3ccc(Cl)c(Cl)c3)CC2)cc1	CSC inhib 92.4
NC(=O)CSc1nc2cc([N+](=O)[O-])ccc2n1-c1cccc(C(F)(F)F)c1	none (no result: CSC inhib)
NNC(=S)Nc1ccc(C(F)(F)F)cc1Cl	SKKanGAS inh 61
CCc1ccn2cc(-c3ccc4c(c3)OCO4)nc2c1	CSC inhib 78
Cc1ccc(-n2nc(C)c(C(=O)Nc3cccc(C(=O)NC4CC4)c3)n2)c(C)c1	none (no result: SKKanGAS inh)
CCOC(=O)c1sc2nc(Cc3ccc(Cl)cc3)[nH]c(=S)c2c1C	SKKanGAS inh 58
CCOc1cc(/C=C2\N=C(SC(C)C(N)=O)N(c3ccc(OC(F)F)cc3)C2=O)ccc1O (stereo not given)	CSC inhib 103
N#Cc1nc(-c2ccccc2F)oc1N1CCN(C(=O)c2ccco2)CC1	none (no result: Beta apoptosis)
COC(=O)c1c(NC(NC(=O)C(C)(C)C)C(Cl)(Cl)Cl)sc2c1CCC2 (stereo not given)	SKKanGAS inh 59
Nc1ccccc1C#CC(=O)c1ccccc1	Beta apoptosis 90.8
COc1cc(Br)cc(/C=N/NC(=O)Cc2ccc(C(F)(F)F)cc2[N+](=O)[O-])c1O	Beta apoptosis 100, SKKanGAS inh 98
COc1ccc(S(=O)(=O)N2CCOCC2)cc1NC(=O)COC(=O)C1CC1C (stereo not given)	none (no result: SKKanGAS inh)
CC(C)(C)OC(=O)N[C@H](C(=O)OC(C)(C)C)c1ccc2c(c1)OCO2	none (no result: SKKanGAS inh)
CC(=O)c1cc2c(cc1NS(=O)(=O)c1ccccc1F)OCO2	none
CCC(C)Sc1cccc(-c2nc3ccccn3c2NCc2ccccc2)c1 (stereo not given)	none (no result: PP5 inh, PP1 inh, SKKanGAS inh)
COc1cc(/C(C)=C/c2ccccc2)c2c(c1)oc1ccccc12	SKKanGAS inh 55.2 (no result: CSC inhib)
CCCCCCCCCCCCN1[C@@H](CC(=O)O)c2cc(C(F)(F)F)ccc2S1(=O)=O	SKKanGAS inh 89, CSC inhib 104
O=C(O)/C(=C\c1ccc2ccccc2c1)c1cccc2ccccc12	SKKanGAS inh inconclusive
COc1ccc(/C=C/C(=O)c2ccc([N+](=O)[O-])o2)cc1OC	Beta apoptosis 112.0, SKKanGAS inh 66.9, CSC inhib 78.2
CC(C)NC(=S)NC(c1ccccc1)(c1ccccc1)c1ccccc1	Beta apoptosis 112, SKKanGAS inh 81
Cc1ccc2ccc(C(Nc3cccc(C(F)(F)F)c3)c3cccnc3)c(O)c2n1 (stereo not given)	SKKanGAS inh 65
COc1ccc(OCC(=O)NNC(=S)NC(=O)C2CCCCC2)cc1	SKKanGAS inh 64 (no result: Beta apoptosis)
CCCSc1ccc(C(=O)Nc2ccc(Cl)cc2)cn1	none
Cc1cccc(NC(=O)CC(=O)Nc2cccc(C)c2)c1	none
C/C(Cn1nnc([N+](=O)[O-])n1)=N\NC(=O)c1cccc(Cl)c1	none
O=C1C=C(c2ccc(F)cc2OCc2ccccc2)C[C@@H](c2ccc(Cl)cc2)C1	Beta apoptosis 111 (no result: SKKanGAS inh)
N#Cc1ccc(NC(=O)Nc2cccc(C#N)c2)cc1	none (no result: PP5 inh, PP1 inh)
Oc1ccc(Br)cc1-c1cc(-c2ccccc2)n[nH]1	SKKanGAS inh 80, CSC inhib 120
CCN(CC(=O)NCc1ccccn1)S(=O)(=O)c1cc(Cl)ccc1Cl	none (no result: Beta apoptosis)
CCn1cc(/C=C/c2cc[n+](C)cc2)c2ccccc21	Beta apoptosis 85
CCCCOC(=O)C1=C(C)NC2(O)c3ccccc3C(=O)C12O (stereo not given)	none
CC(C)OCCCN1CC(=O)N2C(c3cccc([N+](=O)[O-])c3)c3[nH]c4ccccc4c3C[C@H]2C1=O (stereo not given in full)	none
Cc1cccc(-n2ncc3c2CCCC3NC(=O)c2ccc[n+]([O-])c2)c1C (stereo not given)	none
N#C/C(=C\c1c[nH]c2ccc(Br)cc12)c1ccccn1	SKKanGAS inh 51, CSC inhib 79
CC(=N)c1c(O)c2ccccc2oc1=O	none
COc1ccc(OC)c(C2C=C(C34CC5CC(CC(C5)C3)C4)NC(=S)N2)c1 (stereo not given)	SKKanGAS inh 52
COc1ccnc(-n2cccc2/C=N/O)c1C#N	none
Cc1cc(O)c(C(=O)/C=C/c2cccc([N+](=O)[O-])c2)c(=O)o1	none
Cc1ccc(SC(=O)c2c(C)noc2-c2cc(C)on2)cc1	CSC inhib 81
O=C(Nc1ccc(-c2noc(-c3cccs3)n2)cc1)c1cccnc1	Beta apoptosis 99
Oc1ccc(-c2c(C3=CCCCC3)sc3ccccc23)cc1	SKKanGAS inh 56.1
CCn1c(SCc2ccc(F)cc2)nc2ccccc2c1=O	SKKanGAS inh 51.0
O=C(NCc1cccc(Br)c1)C1CC(c2ccccc2[N+](=O)[O-])=NO1 (stereo not given)	none
COCCn1c(-c2cc(OC)c(OC)c(OC)c2)nc2oc3cc(OC)ccc3c(=O)c2c1=O	SKKanGAS inh 55
Cc1ccc(NS(=O)(=O)c2ccc(Cl)c(C(=O)Nc3ccccc3-c3nc4ccccc4[nH]3)c2)cc1C	SKKanGAS inh inconclusive, CSC inhib active
CC(=O)N(C)c1ccc(N=Cc2cc3c(cc2[N+](=O)[O-])OCO3)cc1	none
COc1ccc(/C=C/c2cc(-c3ccc(C)cc3)o[n+]2C)cc1	Beta apoptosis 116, CSC inhib 92
CCOC(=O)c1cnc(-n2nc(C)cc2C)nc1NNc1cc(-c2ccccc2)nc(C)n1	SKKanGAS inh 102.5 (no result: Beta apoptosis, CSC inhib)
